Assay results taken from PubChem BioAssay (NCATS).
For part of these data: Measured potencies and affinities stand elsewhere. Active and inactive are the calls of the source.

Experiments:
[1] = Ebola virus entry assay, blue channel fluorescence
[2] = Ebola virus entry reporter assay, green channel fluorescence
[3] = Ebola virus entry cell assay, ratio channel

Measured: outcome

CCCc1nc(C(C)(C)O)c(C(=O)OCc2oc(=O)oc2C)n1Cc1ccc(-c2ccccc2-c2nn[nH]n2)cc1
inactive: all assays above

CCOC(=O)[C@H](CCc1ccccc1)N[C@H]1CCCN2CCC[C@@H](C(=O)O)N2C1=O
inactive: all assays above

Clc1ccc2c(c1)C(c1ccccc1)=NCc1nncn1-2
inactive: all assays above

C#CCC(Cc1cnc2nc(N)nc(N)c2n1)c1ccc(C(=O)N[C@@H](CCC(=O)O)C(=O)O)cc1 (some centres undefined)
inactive: all assays above

CC(C)c1nc(N(C)S(C)(=O)=O)nc(-c2ccc(F)cc2)c1/C=C/C(O)CC(O)CC(=O)O (centres undefined)
inactive: all assays above

OCC(S)CS (centres undefined)
inactive: all assays above

CN[C@H](CC(C)C)C(=O)N[C@H]1C(=O)N[C@@H](CC(N)=O)C(=O)N[C@H]2C(=O)N[C@H]3C(=O)N[C@H](C(=O)N[C@@H](C(=O)O)c4cc(O)cc(O)c4-c4cc3ccc4O)[C@H](O)c3ccc(c(Cl)c3)Oc3cc2cc(c3O[C@@H]2O[C@H](CO)[C@@H](O)[C@H](O)[C@H]2O[C@H]2C[C@](C)(N)C(O)[C@H](C)O2)Oc2ccc(cc2Cl)[C@H]1O (some centres undefined)
inactive: all assays above

N[C@@H](Cc1cc(I)c(Oc2ccc(O)c(I)c2)c(I)c1)C(=O)O
inactive: all assays above

COc1cc([C@@H]2c3cc4c(cc3[C@@H](O[C@@H]3O[C@@H]5CO[C@@H](C)O[C@H]5[C@H](O)[C@H]3O)[C@H]3COC(=O)[C@H]23)OCO4)cc(OC)c1O
inactive: all assays above

O=P(O)(O)C(O)(Cn1ccnc1)P(=O)(O)O
inactive: all assays above

CC(C)(S)[C@@H](N)C(=O)O
inactive: all assays above

NC(=O)CC[C@@H]1NC(=O)[C@H](Cc2ccccc2)NC(=O)[C@H](Cc2ccc(O)cc2)NC(=O)[C@@H](N)CSSC[C@@H](C(=O)N2CCC[C@H]2C(=O)N[C@@H](CCCN=C(N)N)C(=O)NCC(N)=O)NC(=O)[C@H](CC(N)=O)NC1=O
inactive: all assays above

C[C@@H]1O[C@@H]1P(=O)(O)O
inactive: all assays above

CCN(CC)C(=O)[C@]1(c2ccccc2)C[C@@H]1CN
inactive: all assays above

CC(C=CC1=C(C)CCCC1(C)C)=CC=CC(C)=CC(=O)O
inactive: all assays above

C[C@@H]1[C@H](O)[C@@H](C)/C=C/C=C\C=C\C=C\C=C\C=C\C=C\[C@H](O[C@@H]2O[C@H](C)[C@@H](O)[C@H](N)[C@@H]2O)C[C@@H]2O[C@](O)(C[C@@H](O)C[C@@H](O)[C@H](O)CC[C@@H](O)C[C@@H](O)CC(=O)O[C@H]1C)C[C@H](O)[C@H]2C(=O)O (stereo in doubt)
inactive: all assays above

O=C1[O][Bi][O]c2ccccc21
inactive: all assays above

CCC(=O)NCCC1CCc2ccc3c(c21)CCO3 (centres undefined)
inactive: all assays above

CCCCCCCN(CC)CCCC(O)c1ccc(NS(C)(=O)=O)cc1 (centres undefined)
inactive: all assays above

CCOC(=O)[C@H](CCc1ccccc1)N[C@@H](C)C(=O)N1[C@H](C(=O)O)C[C@H]2CCCC[C@@H]21
inactive: all assays above

CCNC(=O)[C@@H]1CCCN1C(=O)[C@H](CCCN=C(N)N)NC(=O)[C@H](CC(C)C)NC(=O)[C@@H](CC(C)C)NC(=O)[C@H](Cc1ccc(O)cc1)NC(=O)[C@H](CO)NC(=O)[C@H](Cc1c[nH]c2ccccc12)NC(=O)[C@H](Cc1cnc[nH]1)NC(=O)[C@@H]1CCC(=O)N1
inactive: all assays above

CCCCC(=O)N(Cc1ccc(-c2ccccc2-c2nn[nH]n2)cc1)[C@@H](C(=O)O)C(C)C
inactive: all assays above

CC(C)(O/N=C(\C(=O)N[C@@H]1C(=O)N2C(C(=O)[O-])=C(C[n+]3ccccc3)CS[C@H]12)c1csc(N)n1)C(=O)O
inactive: all assays above

CC(=O)NCCCS(=O)(=O)O
inactive: all assays above

CCOc1cc(CC(=O)N[C@@H](CC(C)C)c2ccccc2N2CCCCC2)ccc1C(=O)O
inactive: all assays above

O=C1Nc2ccc(Cl)cc2C(c2ccccc2Cl)=NC1O (centres undefined)
inactive: all assays above

C=CC1=C(C(=O)O)N2C(=O)[C@@H](NC(=O)/C(=N/OCC(=O)O)c3csc(N)n3)[C@H]2SC1 (stereo in doubt)
inactive: all assays above

CN[C@@H]1[C@H](O[C@H]2[C@H](O[C@H]3[C@H](O)[C@@H](O)[C@H](N=C(N)N)[C@@H](O)[C@@H]3N=C(N)N)O[C@@H](C)[C@]2(O)C=O)O[C@@H](CO)[C@H](O)[C@H]1O
inactive: all assays above

Nc1nc(/C(=C/CC(=O)O)C(=O)N[C@@H]2C(=O)N3C(C(=O)O)=CCS[C@H]23)cs1
inactive: all assays above

CC(C)CN(C[C@@H](O)[C@H](Cc1ccccc1)NC(=O)O[C@@H]1CCOC1)S(=O)(=O)c1ccc(N)cc1
inactive: all assays above

CO[C@@]1(NC(=O)C2SC(=C(C(N)=O)C(=O)O)S2)C(=O)N2C(C(=O)O)=C(CSc3nnnn3C)CS[C@@H]21 (some centres undefined)
inactive: all assays above

CC(=O)N1CCN(c2ccc(OC[C@H]3CO[C@](Cn4ccnc4)(c4ccc(Cl)cc4Cl)O3)cc2)CC1
inactive: all assays above

CC(C)(C)NC(=O)[C@@H]1C[C@@H]2CCCC[C@@H]2CN1C[C@@H](O)[C@H](Cc1ccccc1)NC(=O)[C@H](CC(N)=O)NC(=O)c1ccc2ccccc2n1
inactive: all assays above
